The nature of assay [1]: qHTS for Inhibitors of the Functional Ribonucleoprotein Complex (vRNP) of Lassa (LASV) Arenavirus: LASV Primary Screen - GLuc reporter signal (AID 1347082; calls by dose curve; tested in HEK293 reporter line; further: nearly all actives have a fitted effect of over 60% in size; further: potency means the concentration at half of the fitted maximal effect).
A short description of assay [2]: qHTS for Inhibitors of the Functional Ribonucleoprotein Complex (vRNP) of Lassa (LASV) Arenavirus: Viability assay - alamar blue signal for LASV Primary Screen (AID 1347083; calls by dose curve; tested in HEK293 reporter line; further: nearly all actives have a fitted effect of over 80% in size; further: potency means the concentration at half of the fitted maximal effect). In general terms: qHTS replaces the single test concentration by a dilution series.
The nature of assay [3]: qHTS for Inhibitors of the Functional Ribonucleoprotein Complex (vRNP) of Lymphocytic Choriomeningitis Arenaviruses (LCMV): Viability assay - alamar blue signal for LCMV Primary Screen (AID 1347085; calls by dose curve; tested in HEK293 reporter line; further: nearly all actives have a fitted effect of over 80% in size; further: potency means the concentration at half of the fitted maximal effect).
Assay [4] addresses Nucleoprotein (Lymphocytic choriomeningitis virus (strain Armstrong)) (UniProt P09992). Kind of assay: qHTS for Inhibitors of the Functional Ribonucleoprotein Complex (vRNP) of Lymphocytic Choriomeningitis Arenaviruses (LCMV): LCMV Primary Screen - GLuc reporter signal (AID 1347086; calls by dose curve; further: nearly all actives have a fitted effect of over 70% in size; further: potency means the concentration at half of the fitted maximal effect).
The nature of assay [5]: Primary qHTS to identify inhibitors of SARS-CoV-2 cell entry (AID 1645846; calls by dose curve; further: potency means the concentration at half of the fitted maximal effect; nearly all actives have a fitted effect of over 45% in size). To be noted: activity change, negative = inhibition: at 57.1 µM (top of the series) unless noted. A digest of the protocol:
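HEK293-ACE2 (Expi293F, stable hACE2), 1500 cells/well, o/n 37C; cpd 23 nL pin, 1 h; MLV-PP w/ SARS-CoV-2-S (Wuhan-Hu-1, Δ19 C-term); 48 h 37C; Bright-Glo luminescence; normalized vs S-PP and bald PP.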

Assay [6] deals with Alpha-galactosidase (Coffea arabica) (UniProt Q42656). Kind of assay: Counterscreen for Glucocerebrosidase Inhibitors: qHTS Assay for Coffee Bean alpha-Galactosidase at pH 4.5 (AID 957). In short, it runs like this: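 Quantitative HTS of compounds (0.7 nM to 77 uM) against coffee bean alpha-galactosidase at pH 4.5, measuring 4-methylumbelliferone fluorescence released from 80 uM substrate.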
(Counterscreens check selectivity or assay interference.)

Assay [7] is described as follows: Validation screen for inhibitors of Lassa infection (AID 463096; calls by dose curve).
Assay [8] can be described thus: Inducers of the Endoplasmic Reticulum Stress Response (ERSR) in human glioma: Validation (AID 504836). In short, it runs like this: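 Stably transfected U87-MG human glioma cells carrying a GRP78-based luminescent sensor were seeded at 1000 cells/well, pin-dosed with compounds and incubated 16 h. Luciferase reagent was then added, and end-point luminescence was read after 10 min at room temperature.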

Assay [9] can be described thus: Cytotoxicity counterscreen for inhibitors of SARS-CoV-2 cell entry (AID 1645845; calls by dose curve; further: nearly all actives have a fitted effect of over 50% in size). A digest of the protocol:
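After a 15 min room-temperature ATPLite 1step step, luminescence reflected ATP remaining in HEK293-ACE2 cells exposed to compound for 1 h plus 48 h at 37 C, with percent activity set by cell and no-cell controls.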

The target in assay [10] is Alpha-galactosidase (Coffea arabica) (UniProt Q42656). Kind of assay: Counterscreen for Glucocerebrosidase Inhibitors: qHTS Assay for Coffee Bean alpha-Galactosidase at pH 5.9 (AID 998). A digest of the protocol:
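In 50 mM citric acid pH 5.9 with 0.005% Tween-20, coffee bean enzyme hydrolyses 80 uM 4-MU alpha-D-galactopyranoside over 20 min at RT. Activity is normalized to controls; AC50 comes from Hill-modelled concentration-response data.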

The target of assay [11] is Nuclear receptor subfamily 1 group I member 3 (Homo sapiens) (UniProt Q14994). The assay is described as follows: Primary qHTS for antagonist of constitutive androstane receptor (CAR) against the NCATS DSHEA and TCM libraries (AID 1794836). In short, it runs like this: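 HepG2 cells stably carrying hCAR and a CYP2B6 luciferase reporter (2,500 cells/well) attached for 5 h, then received compounds with 48 uM CITCO for 24 h at 37C. ONE-Glo luminescence read antagonism; CellTiter-Fluor (405/540 nm) gave viability.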

Assay [12] in a line: KB-8-5-11 P-gp reporter qHTS against the NCATS DSHEA and TCM libraries (AID 1919977). A digest of the protocol: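 CellTiter-Glo luminescence after ~72 h exposure at 37C gave viability of KB-8-5-11 cells, the P-gp-overexpressing subline. Substances were titrated; colchicine was omitted from assay medium.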
Assay [13] is described as follows: qHTS for differential inhibitors of proliferation of Plasmodium falciparum line 7G8 (AID 1815).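 Further: potency means the concentration at half of the fitted maximal effect; parasite growth measured after three days of incubation.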
Assay [14] in a line: qHTS for differential inhibitors of proliferation of Plasmodium falciparum line GB4 (AID 1816).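 Further: potency means the concentration at half of the fitted maximal effect; parasite growth measured after 72 h incubation.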 To be noted: Potency: Plasmodium falciparum GB4 proliferation inhibition.
A short description of assay [15]: qHTS for differential inhibitors of proliferation of Plasmodium falciparum line 3D7 (AID 1876). Further: potency means the concentration at half of the fitted maximal effect.
Assay [16] is described as follows: qHTS for differential inhibitors of proliferation of Plasmodium falciparum line D10 (AID 1877).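 Further: potency means the concentration at half of the fitted maximal effect; parasites grown with compound for 72 h before DNA staining.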
Assay [17] can be described thus: qHTS for differential inhibitors of proliferation of Plasmodium falciparum line Dd2 (AID 1882). Further: potency means the concentration at half of the fitted maximal effect; nearly all actives have a fitted effect of over 65% in size. Conditions: Potency: Plasmodium falciparum Dd2 proliferation inhibition. In short, it runs like this:
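RBC culture, 0.3% parasitemia / 2.5% Hct final; cpd added by pin tool in DMSO; 72 h, 37 C, 5% CO2; lysis buffer + SYBR Green I, o/n RT dark; FI 485/535; norm. to artemisinin 0.29 uM and DMSO.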

Assay [18] is described as follows: qHTS for differential inhibitors of proliferation of Plasmodium falciparum line W2 (AID 1883).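 Further: potency means the concentration at half of the fitted maximal effect; parasites grown with compound for 72 h before lysis and staining.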 Conditions: Potency: Plasmodium falciparum W2 proliferation inhibition.
Assay [19] is described as follows: qHTS for differential inhibitors of proliferation of Plasmodium falciparum line HB3 (AID 1886).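 Further: potency means the concentration at half of the fitted maximal effect; parasites grown with compound for 72 h before SYBR Green readout.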 Conditions: Potency: Plasmodium falciparum HB3 proliferation inhibition.
Assay [20] addresses Ferritin light chain (Equus caballus) (UniProt P02791). Kind of assay: qHTS Validation Assay for Identification of Novel General Anesthetics (AID 2323). In short, it runs like this:
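10 uM horse-spleen apoferritin + 1-AMA (50% saturated, PBS); cpd pin-transferred, 10 min RT. Ex 380/Em 535 nm endpoint. Activity normalized between free 1-AMA and 1-AMA/apoferritin; 4-parameter Hill fit of concentration-response.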

Assay [21] concerns the target Endonuclease 4 (Escherichia coli (strain K12)) (UniProt P0A6C1). The assay is described as follows: Counterscreen for APE1 Inhibitors: qHTS Validation Assay for Inhibitors of Endonuclease IV (AID 1708). In short, it runs like this: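 Measured as reaction progress, the fluorescence gain between first and third kinetic reads after adding 50 nM TAMRA/BHQ-2 THF duplex to 2 nM enzyme preincubated 15 min with compound; 2 mM MgCl2, pH 7.5.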

Assay [22] is described as follows: qHTS for Activators of Parkin Expression: LOPAC Validation Assay (FLuc Reporter) (AID 720573). A digest of the protocol:
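FLuc luminescence read-out from a neuronal line expressing a Parkin-promoter-driven coincidence reporter. Cells treated 24 h at 37 C, 5% CO2 with compounds at 7 concentrations; signal increase normalized to DMSO and positive control.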

Structures are written as SMILES. Inconclusive results are not listed. Activity calls are given as the source filed them. Unless noted, the call rests on the fitted dose curve; in most records, active means well fitted curve in the direction sought with a large enough effect; inconclusive means small, poorly fitted or top-dose-only effect, or another doubt; inactive means no such curve, though single readings can be large; an effect the other way counts as inactive or inconclusive.

Potency and outcome data for ten compounds are collected here from PubChem BioAssay (NCATS).

Sequence of Alpha-galactosidase (Coffea arabica) (Q42656 whole entry, looked up): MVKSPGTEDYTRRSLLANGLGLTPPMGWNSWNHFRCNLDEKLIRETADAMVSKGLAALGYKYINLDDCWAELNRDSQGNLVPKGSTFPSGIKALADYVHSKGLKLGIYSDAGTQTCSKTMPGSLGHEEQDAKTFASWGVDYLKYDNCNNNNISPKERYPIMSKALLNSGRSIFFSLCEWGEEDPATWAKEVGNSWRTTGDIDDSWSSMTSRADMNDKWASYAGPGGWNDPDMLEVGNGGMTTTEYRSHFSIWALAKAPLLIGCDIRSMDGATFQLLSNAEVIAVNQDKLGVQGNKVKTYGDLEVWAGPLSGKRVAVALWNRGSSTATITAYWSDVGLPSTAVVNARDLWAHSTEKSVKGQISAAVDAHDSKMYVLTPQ
Sequence of Nucleoprotein (Lymphocytic choriomeningitis virus (strain Armstrong)) (P09992 whole entry, looked up): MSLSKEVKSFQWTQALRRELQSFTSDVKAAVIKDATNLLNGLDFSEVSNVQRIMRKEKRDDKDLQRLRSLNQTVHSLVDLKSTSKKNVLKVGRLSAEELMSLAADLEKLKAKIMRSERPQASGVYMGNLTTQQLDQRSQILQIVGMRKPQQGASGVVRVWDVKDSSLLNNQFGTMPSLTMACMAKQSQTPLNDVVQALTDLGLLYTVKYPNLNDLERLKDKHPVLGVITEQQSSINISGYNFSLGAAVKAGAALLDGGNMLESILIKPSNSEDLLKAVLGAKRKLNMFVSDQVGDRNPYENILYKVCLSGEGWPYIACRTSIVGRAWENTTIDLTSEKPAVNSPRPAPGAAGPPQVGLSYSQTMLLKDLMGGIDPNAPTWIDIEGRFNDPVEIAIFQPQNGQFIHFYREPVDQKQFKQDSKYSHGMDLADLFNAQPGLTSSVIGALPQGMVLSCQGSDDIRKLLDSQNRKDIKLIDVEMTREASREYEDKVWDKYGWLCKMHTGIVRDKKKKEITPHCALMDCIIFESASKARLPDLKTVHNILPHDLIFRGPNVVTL
Sequence of Nuclear receptor subfamily 1 group I member 3 (Homo sapiens) (Q14994 whole entry, looked up): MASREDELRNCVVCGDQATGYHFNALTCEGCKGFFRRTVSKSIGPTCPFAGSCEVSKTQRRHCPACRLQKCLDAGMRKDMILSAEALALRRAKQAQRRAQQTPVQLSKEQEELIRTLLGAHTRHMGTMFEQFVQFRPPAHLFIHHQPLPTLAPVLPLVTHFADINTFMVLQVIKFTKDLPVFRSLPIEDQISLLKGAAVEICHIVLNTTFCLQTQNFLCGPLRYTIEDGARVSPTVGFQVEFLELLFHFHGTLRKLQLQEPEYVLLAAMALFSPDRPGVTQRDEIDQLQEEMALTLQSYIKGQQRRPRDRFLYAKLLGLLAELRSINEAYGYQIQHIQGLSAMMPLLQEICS
Sequence of Ferritin light chain (Equus caballus) (P02791 2-175 limits assumed): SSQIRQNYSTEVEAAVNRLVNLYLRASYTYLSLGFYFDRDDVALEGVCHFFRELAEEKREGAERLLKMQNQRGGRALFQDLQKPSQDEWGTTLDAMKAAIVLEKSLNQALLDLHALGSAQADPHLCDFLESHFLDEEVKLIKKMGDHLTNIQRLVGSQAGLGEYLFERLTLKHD

Consider `c1ccc(CNc2nc(NCc3ccccc3)c3ccccc3n2)cc1`, for which the Potency was 19.3 µM (active) in assay [1]; 24.3 µM (active) in assay [2]; 24.3 µM (active) in assay [3]; 3.85 µM (active) in assay [4]; 22.4 µM (active) in assay [5].
On to `NCCCCNCCCN`, for which the compound was classed as inactive in [6] and in assay [8]. The Potency result in assay [7], in assay [1], in [2], in [3], in [4] and in assay [9] was “inactive” in each case.
On to `C[C@H]1[C@@H](OC(=O)CCC(=O)O)O[C@@H]2O[C@@]3(C)CC[C@@H]4[C@H](C)CC[C@@H]1[C@@]24OO3`, for which the Potency was 9.68 µM (active) in assay [1]; 5.44 µM (active) in [2]; 5.44 µM (active) in assay [3]; 3.06 µM (active) in assay [4]; 3.16 µM (active) in assay [5].
Consider `O=C(O)/C=C/c1ccc(O)c(O)c1`, for which the compound was called inactive in assay [6], in assay [10] and in [12]. Moreover, the Potency entry in assay [7], in assay [1], in assay [2], in assay [3], in assay [4] and in assay [11] was “inactive” in each case.
Turning to `CCCCCCCCCC[Si](C)(C)CCC(=O)NC(Cc1ccc(C)cc1)c1ccccc1` (stereo not drawn), the Potency in assay [13] is 3.55 µM (active); in [14] it was 2.24 µM (active); in assay [15], 2.82 µM (active); in assay [16] it was 3.55 µM (active); in assay [17], 5.01 µM (active); in assay [18], 3.16 µM (active). Further, the Potency in [19] is 2.82 µM (active). For the same compound, the result in assay [20] and in assay [8] was inactive. The Potency result in [7], in assay [1], in assay [2], in assay [3] and in assay [4] was “inactive” throughout.
For `CC(C)NC[C@H](O)COc1cccc2[nH]ccc12`, the result in [6], in assay [21], in assay [8] and in assay [22] was inactive. The Potency entry in assay [7], in assay [1], in assay [2], in [3] and in [4] was “inactive” throughout.
Take `CCCCCC(=O)CC`: the Potency result in [1], in assay [2], in assay [3], in assay [4] and in assay [11] was “inactive” throughout. Moreover, the compound was classed as inactive in [12].
Turning to `C=C/C(C)=C/C/C=C(\C)CCC=C(C)C`, the Potency entry in assay [1], in assay [2], in assay [3], in assay [4] and in assay [11] was “inactive” in each case. For the same compound, the compound was classed as inactive in assay [12].
For the compound `O=c1c(-c2ccc(O)cc2)coc2cc(O[C@@H]3O[C@H](CO)[C@H](O)[C@H](O)[C@H]3O)ccc12`, the Potency entry in [1], in assay [2], in [3], in assay [4] and in assay [11] was “inactive” in each case. The call in assay [12] was inactive.
As to `Cc1cc(Nc2cc(NC(=O)c3c(Cl)cccc3Cl)ccn2)nc(N)n1`, the Potency in [1] is 6.11 µM (active); in assay [2], 3.06 µM (active); in assay [3], 3.06 µM (active); in [4], 3.85 µM (active); in [5], 1.41 µM (active).
